Measurements: PubChem BioAssay (Tox21)
Results filed as inconclusive are left out. The source made the active and inactive calls. Unless noted, calls come from the whole dose curve; as a rule, active = well fitted curve in the direction sought with a large enough effect in the repeat runs; inconclusive = weak or mixed curves; inactive = no such curve, though single readings can be large; an effect the other way counts as inactive or inconclusive.

Key:
[1] = qHTS assay for small molecule agonists of the p53 signaling pathway (AID 651631; calls by dose curve; note: nearly all actives have a fitted effect of over 15% in size)
Outline: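 Beta-lactamase reporter activity under p53 response elements was quantified in HCT-116 cells by FRET fluorescence, following 16 h incubation with test compounds at 37 °C and 2 h substrate development at room temperature.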

[2] = qHTS assay for small molecules that induce genotoxicity in human embryonic kidney cells expressing luciferase-tagged ATAD5 (AID 651632); note: nearly all actives have a fitted effect of over 15% in size
Outline: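 Genotoxicity read-out via ATAD5-luciferase: HEK293T cells, 16 hr compound incubation at 37C, Amplite detection.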

[3] = qHTS assay for small molecules that induce genotoxicity in human embryonic kidney cells expressing luciferase-tagged ATAD5 - cell viability (AID 651634; calls by dose curve; note: nearly all actives have a fitted effect of over 25% in size)
Outline: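 Live-cell protease activity (CellTiter-Fluor, fluorescence) indicates viability. HEK293T cells with luciferase-tagged ATAD5; 15.5 hr compound treatment at 37C.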

[4] = qHTS assay for small molecule disruptors of the mitochondrial membrane potential (AID 720635)
Outline: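 Mitochondrial membrane potential tracked with Mito-MPS dye, red aggregates (ex 540/em 590 nm) against green monomers (ex 490/em 535 nm). Compound treatment 1 hr at 37C, dye 30 min in HepG2.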

[5] = qHTS assay to test for compound auto fluorescence at 590 nm (red) in HepG2 cells (AID 720674)
Outline: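 We screened compounds on adherent HepG2 cells, incubating them for an hour at 37 C in 5% CO2 before reading emission at 590 nm under 540 nm excitation; values reflect equivalence to Rose Bengal sodium fluorescence.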

[6] = qHTS assay to test for compound auto fluorescence at 535 nm (green) in HepG2 cells (AID 720675)
[7] = qHTS assay to test for compound auto fluorescence at 460 nm (blue) in HEK293 cells (AID 720678)
Outline: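 Cells were seeded and left to adhere for 4-5 hr at 37C. Compounds were then pin-transferred. After an overnight incubation at 37C under 5% CO2, intrinsic fluorescence at 405/460 nm was measured and referenced to triamterene.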

[8] = qHTS assay to test for compound auto fluorescence at 590 nm (red) in HEK293 cells (AID 720679)
Outline: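 Each well held 2,000 HEK293 cells in medium containing 10% dialyzed FBS. Following 4-5 hr attachment at 37C, 23 nL test compound or DMSO was added; plates sat overnight, and red fluorescence (540/590nm) was recorded.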

[9] = qHTS assay to test for compound auto fluorescence at 535 nm (green) in HEK293 cells (AID 720680)
[10] = qHTS assay to test for compound auto fluorescence at 460 nm (blue) in HEK293 cell free culture (AID 720681)
Outline: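 Blue fluorescence (Ex 405/Em 460 nm, triamterene-equivalent) was read immediately after pin transfer of compound or DMSO into medium (DMEM, 10% FBS) without cells.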

[11] = qHTS assay to test for compound auto fluorescence at 535 nm (green) in HEK293 cell free culture (AID 720682)
Outline: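 Each library compound, or DMSO control, is added by pintool to medium alone, comprising DMEM and 10% FBS. Emission at 535 nm following 485 nm excitation is quantified against fluorescein.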

[12] = qHTS assay to test for compound auto fluorescence at 590 nm (red) in HEK293 cell free culture (AID 720683)
Outline: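 Red-channel autofluorescence of compounds in culture medium (DMEM, 10% FBS), no cells, measured at 540/590 nm. Rose Bengal sodium is the reference fluorophore for equivalence.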

[13] = qHTS assay to test for compound auto fluorescence at 590 nm (red) in HepG2 cell free culture (AID 720684)
Outline: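 Steps: dispense MEM/10% FBS medium, no cells; pin compound or DMSO vehicle; read red channel, Ex/Em 540/590 nm. Output given as Rose Bengal sodium equivalents.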

[14] = qHTS assay to test for compound auto fluorescence at 535 nm (green) in HepG2 cell free culture (AID 720686)
[15] = biological target: Glucocorticoid receptor (Homo sapiens) (UniProt P04150); test: qHTS assay to identify small molecule agonists of the glucocorticoid receptor (GR) signaling pathway (AID 720691; active = well fitted activation curve with a large enough effect in the signal ratio in the repeat runs, not every such curve was filed as active; the % refers to the signal ratio)
Outline: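 Beta-lactamase reporter activity, read as fluorescence intensity, was measured in GR-bla HeLa cells exposed to compounds for 18 h at 37 C and then loaded with LiveBLAzer B/G FRET substrate for 2 h at room temperature.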

[16] = biological target: Glucocorticoid receptor (Homo sapiens) (UniProt P04150); test: qHTS assay to identify small molecule antagonists of the glucocorticoid receptor (GR) signaling pathway (AID 720692; active = well fitted inhibition curve with a large enough effect in the signal ratio in the repeat runs, not every such curve was filed as active; the % refers to the signal ratio)
Outline: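 Fluorescence from cleaved LiveBLAzer B/G FRET substrate reports GRE-driven beta-lactamase in HeLa cells; compounds are tested against 5 nM dexamethasone (final) over 18 h at 37 C, substrate incubation 2 h at room temperature.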

[17] = qHTS assay for small molecule disruptors of the mitochondrial membrane potential - cell viability (AID 720634; calls by dose curve;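 note: human HepG2 liver cancer cells; series mostly up to about 83 µM; nearly all actives have a fitted effect of over 20% in size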)
Outline: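 Human hepatoma HepG2 cells were treated for 1 hr with test chemicals, then given m-MPI dye and CellTiter-Glo. Cell viability reflects luminescence proportional to cellular ATP.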

[18] = qHTS assay to test for compound auto fluorescence at 460 nm (blue) in HepG2 cell free culture (AID 720685)
Outline: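 Compound (23 nL) or DMSO pinned into cell-free MEM with 10% FBS; blue fluorescence read at 405/460 nm excitation/emission, expressed as auto-fluorescence equivalency to triamterene.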

[19] = qHTS assay to test for compound auto fluorescence at 460 nm (blue) in HepG2 cells (AID 720687)
Outline: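 Blue-channel autofluorescence (Ex/Em 405/460 nm, triamterene-equivalent) was measured after 1 hr compound exposure at 37 C, 5% CO2. Cells were HepG2, plated overnight at 37 C in MEM plus 10% FBS.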

[20] = qHTS assay for small molecule agonists of the p53 signaling pathway - cell viability (AID 651633; calls by dose curve;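 note: p53RE-bla HCT reporter cells with a stable beta-lactamase p53 reporter; series mostly up to about 83 µM; nearly all actives have a fitted effect of over 30% in size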)
Outline: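 Viability counter-read: CellTiter-Glo luminescence (30 min, room temperature) in the same p53RE-bla plates. These plates had been exposed to compounds for 16 h at 37 C.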

Measured: Potency

Sequence of Glucocorticoid receptor (Homo sapiens) (P04150 whole entry, looked up): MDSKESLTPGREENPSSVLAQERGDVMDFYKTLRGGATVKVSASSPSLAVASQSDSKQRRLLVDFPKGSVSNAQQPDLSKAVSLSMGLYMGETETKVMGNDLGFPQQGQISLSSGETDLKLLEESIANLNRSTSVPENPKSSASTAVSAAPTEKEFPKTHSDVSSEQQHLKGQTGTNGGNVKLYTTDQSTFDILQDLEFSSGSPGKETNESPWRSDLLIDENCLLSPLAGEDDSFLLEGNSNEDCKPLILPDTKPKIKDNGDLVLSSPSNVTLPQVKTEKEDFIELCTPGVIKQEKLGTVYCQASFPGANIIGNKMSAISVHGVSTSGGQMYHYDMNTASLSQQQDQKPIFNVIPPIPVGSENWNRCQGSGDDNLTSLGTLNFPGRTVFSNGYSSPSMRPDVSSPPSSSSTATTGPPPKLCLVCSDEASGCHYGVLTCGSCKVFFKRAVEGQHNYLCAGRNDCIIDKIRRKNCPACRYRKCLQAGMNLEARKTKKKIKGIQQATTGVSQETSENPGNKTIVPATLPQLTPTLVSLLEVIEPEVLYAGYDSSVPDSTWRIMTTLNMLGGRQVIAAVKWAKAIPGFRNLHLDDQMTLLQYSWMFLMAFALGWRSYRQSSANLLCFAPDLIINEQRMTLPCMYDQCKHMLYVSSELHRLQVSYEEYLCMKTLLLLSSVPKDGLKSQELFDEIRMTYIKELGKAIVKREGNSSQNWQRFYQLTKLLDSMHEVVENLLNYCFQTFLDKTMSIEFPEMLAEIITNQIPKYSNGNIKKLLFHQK

Nc1ccc(F)cc1F
not listed: [17] | [18] | [19] | [20]
inactive: all other assays above

CO[C@@H]1COCC[C@@H]1N[C@@H]1CC[C@@](C(=O)N2CCc3ncc(C(F)(F)F)cc3C2)(C(C)C)C1
not listed: [4] | [15] | [19] | [20]
inactive: all other assays above

CC(C)Cc1nccs1
not listed: [4] | [5] | [15] | [16] | [17] | [20]
inactive: all other assays above

Cc1c(Cl)cccc1[N+](=O)[O-]
not listed: [3] | [4] | [17] | [20]
inactive: all other assays above

COc1cc(CNC(=O)CCCC/C=C/C(C)C)ccc1O
not listed: [4] | [16] | [20]
inactive: all other assays above

O=C(O)COCC(=O)O
not listed: [3] | [4] | [7] | [17]
inactive: all other assays above

O=C(O)c1ccncc1
not listed: [4] | [5] | [19] | [20]
inactive: all other assays above

Sc1nc(S)nc(S)n1
not listed: [4] | [5] | [15] | [16] | [20]
inactive: all other assays above
